Assay results taken from PubChem BioAssay AID1159580 (chemical genetic matrix, 2015).
The whole screen tested about 5,500 compounds, of which about 2,000 (36%) were called active. Another 18% or so got no clear call; they are omitted. Rule as the data show it: active = normalized growth mostly below about 0.91 (no sharp cut-off); inconclusive = no clear call, values can overlap the other calls; inactive = mostly above about 0.92. This is one part of the list.

Assay: chemical genetic growth profiling, strain panel (AID 1159580);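 also: tested at 20 µM; growth read once vehicle control cultures reached saturation at 30 °C; 1 = growth at the plate median or of vehicle wells; lower values mean less growth of the strain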
Settings: S. cerevisiae deletion strains, growth OD

Measured: normalized growth

Cc1c(C)c(C)c(C(O)c2ccccc2)c(C)c1C (stereo unspecified)
inactive: locus YAR019C, strain CDC15, active compounds read low 1 | locus YBL105C, strain PKC1, active compounds read low 1.01 | locus YBR135W, strain CKS1, active compounds read low 1 | locus YBR136W, strain MEC1, active compounds read low 1 | locus YBR160W, strain CDC28, active compounds read low 1.01 | locus YDL017W, strain CDC7, active compounds read low 1.01 | locus YDL028C, strain MPS1, active compounds read low 1 | locus YDL101C, strain DUN1, active compounds read low 0.998 | locus YDL108W, strain KIN28, active compounds read low 1.01 | locus YDL132W, strain cdc53, active compounds read low 0.998 | locus YDL214C, strain PRR2, active compounds read low 0.858 | locus YDR052C, strain DBF4, active compounds read low 0.989 | locus YDR054C, strain cdc34, active compounds read low 0.991 | locus YDR226W, strain ADK1, active compounds read low 0.993 | locus YDR477W, strain SNF1, active compounds read low 0.846 | locus YER123W, strain YCK3, active compounds read low 0.786 | locus YER133W, strain GLC7, active compounds read low 0.843 | locus YFL009W, strain cdc4, active compounds read low 0.994 | locus YFL029C, strain CAK1, active compounds read low 1 | locus YFR003C, strain YPI1, active compounds read low 1 | locus YFR019W, strain FAB1, active compounds read low 0.868 | locus YFR028C, strain CDC14, active compounds read low 0.997 | locus YGR040W, strain KSS1, active compounds read low 0.862 | locus YGR052W, strain FMP48, active compounds read low 0.75 | locus YGR092W, strain DBF2, active compounds read low 0.703 | locus YHR079C, strain IRE1, active compounds read low 0.742 | locus YHR082C, strain KSP1, active compounds read low 0.779 | locus YHR205W, strain SCH9, active compounds read low 0.775 | locus YIL147C, strain SLN1, active compounds read low 1.01 | locus YJL095W, strain BCK1, active compounds read low 0.602 | locus YJL128C, strain PBS2, active compounds read low 0.914 | locus YJL157C, strain FAR1, active compounds read low 0.884 | locus YJR016C, strain ILV3, active compounds read low 1 | locus YJR066W, strain TOR1 (second series), active compounds read low 0.84 | locus YJR066W, strain TOR1, active compounds read low 0.817 | locus YKL048C, strain ELM1, active compounds read low 0.867 | locus YKL067W, strain YNK1, active compounds read low 0.873 | locus YKL101W, strain HSL1, active compounds read low 0.781 | locus YKL193C, strain SDS22, active compounds read low 1 | locus YKL203C, strain TOR2, active compounds read low 0.894 | locus YLR133W, strain CKI1, active compounds read low 0.873 | locus YLR403W, strain SFP1, active compounds read low 0.847 | locus YML070W, strain DAK1, active compounds read low 0.75 | locus YMR001C, strain CDC5, active compounds read low 1 | locus YMR205C, strain PFK2 (second series), active compounds read low 0.849 | locus YMR277W, strain FCP1, active compounds read low 1 | locus YNL006W, strain LST8, active compounds read low 1.01 | locus YNL020C, strain ARK1, active compounds read low 0.852 | locus YNL161W, strain CBK1, active compounds read low 1 | locus YNL183C, strain NPR1, active compounds read low 0.696 | locus YNL207W, strain RIO2, active compounds read low 1 | locus YNL222W, strain SSU72, active compounds read low 0.999 | locus YNL307C, strain MCK1 (second series), active compounds read low 0.785 | locus YOL078W, strain AVO1, active compounds read low 1 | locus YOL136C, strain PFK27, active compounds read low 0.84 | locus YOR061W, strain CKA2, active compounds read low 0.844 | locus YOR119C, strain RIO1, active compounds read low 0.915 | locus YOR231W, strain MKK1, active compounds read low 0.785 | locus YOR329C, strain SCD5, active compounds read low 1 | locus YPL031C, strain PHO85, active compounds read low 0.806 | locus YPL153C, strain RAD53, active compounds read low 0.783 | locus YPL204W, strain HRR25, active compounds read low 0.777 | locus YPL209C, strain IPL1, active compounds read low 1 | locus YPR025C, strain CCL1, active compounds read low 1.01 | locus YPR106W, strain ISR1, active compounds read low 0.977 | locus YPR111W, strain DBF20, active compounds read low 0.967 | strain NNK1, active compounds read low 0.972 | strain TSCII, active compounds read low 1
active: locus YHR030C, strain SLT2, active compounds read low 0.442 | locus YLR113W, strain HOG1, active compounds read low 0.609 | locus YPL256C, strain CLN2, active compounds read low 0.67
